# In all, about 120,000 compounds went through this assay and about 5,300 (4.4%) were called active. Inconclusive results (about 22%) are left out. The sample as a whole holds a higher share of actives than the screen did. Unmarked numbers belong to inactive results. The call rests on the fitted dose curve; in most records, active means well fitted inhibition curve with a large enough effect; inconclusive means small, poorly fitted or top-dose-only effect; inactive means no such curve, though single readings can be large or run the other way.
# Assay: qHTS Primary assay for Inhibitors of Plasmodium falciparum Dd2 growth in vitro; further: nearly all actives have a fitted effect of over 65% in size;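 on activity, negative = inhibition: plate controls were DMSO vehicle for no effect and reference drug for full effect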
# Conditions: P. falciparum Dd2 growth, SYBR Green, 72 h; series mostly up to 28.9 µM; activity, negative = inhibition: at the top concentration
# Procedure, shortened: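 Infected erythrocytes (Dd2, 0.3% parasitemia, 2.5% hematocrit final) are added to compound in RPMI-1640/Albumax II medium, grown 72 h at 37C in low oxygen, then lysed with saponin/Triton-X containing SYBR Green and read by fluorescence.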
# Potency means the concentration at half of the fitted maximal effect.
SMILES,"activity, negative = inhibition",Potency,outcome
CN(C)c1nc2c(c(=O)[nH]1)CCN(Cc1ccncc1)CC2,–,–,inactive [at 5.79 µM]
CCOc1ccc(CNC(=O)c2cccc(Nc3nc4ccccc4n4nnnc34)c2)cc1OC,–,11.2 µM (active),–
O=C(c1cnc[nH]1)N1C[C@@H](COCC2CC2)[C@H](c2ccccn2)C1,-19.5%,–,–
O=C(CN1CC2CC(C1)[C@H]1CCCC(=O)N1C2)N1CCN(c2ccccn2)CC1 (stereo partly drawn),-18.1%,–,–
O=C1CC(c2ccccc2)N(C(=O)CNC(=O)C2CCC2)CCCCCN1 (stereo not drawn),12.7%,–,–
Cc1nn2c(c1-c1ccnn1C(C)C)N(C(=O)c1ccc(Oc3ccccc3)cc1)CCC2,–,–,inactive
CCOC(=O)N1CCC(N2CCN(c3cc(C(C)C)nc(C)n3)CC2)CC1,-26.4%,–,–
Cc1ccc2oc(C(=O)N(C)CCc3ccccc3)c(C)c2c1,6.68%,–,–
CC(=O)N1CCN(Cc2ccc(C(F)(F)F)c(F)c2)CC(O)C1 (stereo not drawn),-0.88%,–,–
Cc1noc(-c2ccco2)c1C(=O)NC(C)c1ccccc1 (stereo not drawn),-24.3%,–,–
CCCNC(=O)N1CC(Oc2ccc(-c3nc(C)no3)cc2)C1,40.8% [at 5.79 µM],–,–
CCOC(=O)C1CCN(C(=O)c2cccc3c2CCN3C(=O)Nc2ccccc2)CC1,–,11.2 µM (active),–
COc1ccc(C(=O)Nc2ccc(-c3noc([C@@H]4CCCN4Cc4ccc(S(C)(=O)=O)cc4)n3)cn2)cc1,–,–,inactive
Cc1noc(C)c1-c1cc2cc(CNC3CCOCC3)oc2c(NC2CCN(C)CC2)n1,–,–,inactive
O=C(NCc1ccc2c(c1)OCO2)c1noc(-c2ccc(F)cc2)n1,–,–,inactive; activator; fitted 3.9811 uM
CCC(CC)NC(=O)C1Cn2cccc2C(=O)N1 (stereo not drawn),28.6%,–,–
COc1cccc(C(=O)N2C(C(=O)NC(C)C)COC23CCN(C(=O)c2cccc(F)c2)CC3)c1 (stereo not drawn),–,–,inactive
COc1ccc(C(C(=O)O)N2CCCN(c3ccc(F)cc3)CC2)cc1F (stereo not drawn),-9.93%,–,–
COc1ccc(N2CCC(NC(=O)c3ccc4[nH]ccc4c3)C2=O)cc1 (stereo not drawn),-7.21%,–,–
O=C1CCC2(CCN(Cc3ccc4[nH]ccc4c3)CC2)CN1CCc1ccccc1,–,7.08 µM (active),–
CN1C(=O)CC(C(=O)O)C12CCN(Cc1cccc(OC(F)F)c1)CC2 (stereo not drawn),18.1%,–,–
Cc1cccc(C(=O)N2CC(c3nnc(C(C)C)o3)C3(CCOCC3)C2)c1 (stereo not drawn),-19.4%,–,–
COc1cccc([S+](=O)([O-])N2CCCC3(CC(c4cccc(C(F)(F)F)c4)=NO3)C2)c1 (stereo not drawn),1.81%,–,–
Cc1noc(C)c1-c1cc(-c2cncnc2)cn2cncc12,-3.21% [at 44.1 µM],–,–
CCOc1ccc(NC(=O)C2CCN(S(=O)(=O)c3cc(-c4noc(C)n4)ccc3C)CC2)cc1,–,3.98 µM (active),–

SMILES,"activity, negative = inhibition",Potency,outcome
Cc1ccc(Cl)cc1N(C)C(=O)C1CCCN(c2ncnc3onc(-c4ccc(F)cc4)c23)C1 (stereo not drawn),–,8.91 µM (active),–
O=C1NCc2ccccc2CC12CCCN(CC1CCCCC1)C2 (stereo not drawn),-23%,–,–
O=C(Cn1nc2c(cc1=O)CCCC2)NC1CCN(C(=O)c2cc3ccccc3[nH]2)CC1,-22.6%,–,–
NS(=O)(=O)c1ccc(NC(=O)COc2ccc(S(=O)(=O)NC3CCCCC3)cc2)cc1,7.37%,–,–
CCOc1cccc(CN2CCC3(CC2)CN(C)CC3COC)c1 (stereo not drawn),–,4.47 µM (active),–
CCNc1ncc(CN2CCN(c3cccc(C(F)(F)F)c3)CC2)cn1,–,11.2 µM (active),–
COc1ccc2c(CNCCc3ccccc3C)c(C(=O)O)n(Cc3ccccc3C)c2c1,54.4% [at 5.79 µM],–,–
CCOC(=O)CCNC(=O)N1CC[C@H]2C(=O)NCCCCCCN(Cc3ccncc3)[C@@H]2C1,-18.7%,–,–
c1cncc(-c2cnc([C@@H]3COCCN3Cc3cnc4ccccc4c3)[nH]2)c1,-25.9% [at 44.1 µM],–,–
CC(Cn1cncn1)Nc1nc(-c2ccncc2)nc2c1cnn2C (stereo not drawn),-8.69%,–,–
CC1(C)[C@H](Cc2cc(CCO)on2)C[C@@H]1NCC1CC1,-27.4% [at 44.1 µM],–,–
CC(C)c1noc(-c2cn(C3CCN(C(=O)COc4ccccc4)C3)nn2)n1 (stereo not drawn),-11.6%,–,–
O=C(NCc1ccco1)C1CCCN(c2cnn(Cc3ccccc3)c(=O)c2)C1 (stereo not drawn),-3.07%,–,–
CC(C)(O)CCc1ccc(C(=O)N2CCOc3ccc(Cl)cc3C2)cc1,–,–,inactive
CNC(=O)N1CCCN(S(C)(=O)=O)C(c2ccccc2)CC(=O)NCC1 (stereo not drawn),3.9%,–,–
CN1c2cc(C(=O)NCc3ccccc3Br)ccc2C(=O)N2CCCCC21 (stereo not drawn),–,7.08 µM (active),–
CC1=C[C@@H](CNC(C)C)[C@H](C(C)C)C[C@H]1Cc1nnc(-c2ccc(N(C)C)cc2)o1,–,3.55 µM (active),–
CCCC1c2nccn2CCCN1C(=O)c1ccc(OC)nc1 (stereo not drawn),11.3%,–,–
Cc1nc(-c2ccc(Cl)cc2)n(Cc2cc(F)cc(F)c2)c(=O)c1CCO,-10.6%,–,–
CNC(=O)[C@@H]1C[C@H](n2cc(CN(C)C(=O)c3cccc(F)c3F)nn2)CN1,18.4%,–,–
COc1cccc(CC(=O)NC2CCN(c3cc(-c4ccccc4)[nH]n3)C2)c1 (stereo not drawn),-15.8%,–,–
Cc1nc2c(c(-c3ccc(O)cc3)n1)CN(C(=O)c1ccccc1C)CCC2,-25%,–,–
CN(C)S(=O)(=O)N1CCC(Oc2ccc(C(=O)NC3(C)CC3)cc2)CC1,-8.77%,–,–
CCc1cc(=O)n(CC(=O)Nc2ccccc2F)c(-c2cccc(F)c2)n1,-32.6%,–,–
COCCNC(=O)C[C@@H]1C[C@H]2O[C@H](CNC(=O)Nc3cccc(Cl)c3)[C@@H](O)[C@H]2O1,20.7% [at 44.1 µM],–,–

SMILES,"activity, negative = inhibition",Potency,outcome
CCOc1ccc2c(n1)CCN(C(=O)Nc1ccc(OC)cc1C)C2,–,–,inactive
COc1ccc([C@@H]2CN(C(=O)c3c(C)noc3C)[C@@H]3C4CCN(CC4)[C@@H]32)cc1,-8.25%,–,–
CCOc1ccccc1C(=O)N1CCC2(CC1)CN(C(C)=O)CC2COC (stereo not drawn),-6.6%,–,–
Cc1cccc(C(=O)N2CCC(CC(=O)NCc3ccccc3)C2)c1 (stereo not drawn),23.5%,–,–
CC(C)CNC(=O)N1C[C@@H](Oc2cccnc2)C[C@H]1C(=O)N1CCOCC1,4.23%,–,–
Cc1ccc(-c2nnc(C3CN(C(=O)c4cc(C)cc(C)c4)CC34CCOCC4)o2)cc1 (stereo not drawn),-5.46%,–,–
CC(C)c1nccn1CCCNc1nc(-c2ccncc2)nc2c1cnn2C,–,12.6 µM (active),–
CC(=O)c1ccc(NC(c2ccc(F)cc2)c2nnc(-c3ccccc3)o2)cc1 (stereo not drawn),3.29%,–,–
CCC(=O)N1CCc2c(sc3ncnc(NCc4cccnc4)c23)C1,-11.2%,–,–
O=C(c1cnccn1)N1CC2CC(C1)[C@H]1CCCC(=O)N1C2 (stereo partly drawn),-6.56%,–,–
Cc1c[nH]c(CN2CCCC(CCc3ccc(F)cc3F)C2)c(C)c1=O (stereo not drawn),–,10 µM (active),–
Cc1noc(C)c1C(=O)N1CCCC(CCc2ccc(F)cc2F)C1 (stereo not drawn),-8.48%,–,–
COc1cc2[nH]c(=O)n(Cc3ccc(C(=O)NCc4ccc(C)cc4)cc3)c(=O)c2cc1OC,-25%,–,–
COc1ccccc1CN1CCC(CNC(=O)c2cnn(-c3cccc(Cl)c3)c2C2CCN(C(=O)OC(C)(C)C)CC2)CC1,–,1.41 µM (active),–
CCn1ncc(N2CCC(NC(=O)CCOC)CC2)cc1=O,14.1%,–,–
COc1ccc(-c2nc(C3CC3)nc3c2CCN([S+](=O)([O-])c2ccccc2)CC3)cc1,–,7.94 µM (active),–
CC(C)(C)C(=O)Cn1ccn2nc3c(c2c1=O)CCCC3,-23.6%,–,–
CC(NC(=O)c1noc(-c2ccc(F)cc2)n1)c1ccc(F)cc1 (stereo not drawn),–,–,inactive; activator; fitted 0.8913 uM
O=C(c1cccs1)N1CCCCCC1CN1CCCC1 (stereo not drawn),–,1.26 µM (active),–
COc1ccc(C(=O)N2CCc3nc(C(C)C)nc(-c4ccc(Cl)cc4)c3CC2)cc1,–,11.2 µM (active),–
COC(=O)CCNC(=O)C1c2ccccc2C(=O)N(CC(C)C)C12CCCC2 (stereo not drawn),-6.26%,–,–
CCn1cc(-c2ccc(C)cc2)cc1C(=O)NCc1cccnc1,-8.65%,–,–
O=C1NCc2ccccc2CC12CCN(Cc1cccc(Cl)c1)CC2,-22.5%,–,–
CC(C)c1noc(-c2cccn3c(CNC(=O)c4ccc(C(C)(C)C)cc4)nnc23)n1,-0.267%,–,–
COC[C@H]1CCCN1C(=O)C(C)[C@@H]1CC[C@@]2(C)CC[C@H](NC(C)=O)[C@@H](C)[C@@H]2[C@H]1O (stereo partly drawn),–,–,inactive

SMILES,"activity, negative = inhibition",Potency,outcome
Cc1ccccc1C(=O)NCc1cccnc1Oc1cccc(C(F)(F)F)c1,-19.3%,–,–
CC(C)C[C@@H]1N[C@H](C(=O)NCc2ccc(F)cc2)Cc2cn(C)c3cccc1c23,–,14.1 µM (active),–
CCOC(=O)c1c(C)oc2nc(C)nc(N(CC(C)C)CC(C)C)c12,–,10 µM (active),–
COC(=O)[C@@H](Cc1cccnc1)NC(=O)[C@H]1CN(S(=O)(=O)c2ccccc2)CCN1C(=O)N1CCOCC1,–,–,inactive
O=C(C1CCCC1)N1CC2(CCCN(C3CCCCC3)C2)Cc2ccccc21 (stereo not drawn),–,7.94 µM (active),–
O=C(c1ccc(C(F)(F)F)cc1)N1CCc2nc(C3CC3)nc(-c3ccc(Cl)cc3)c2C1,-11.2%,–,–
CN(Cc1nc2ccsc2c(=O)[nH]1)C(=O)C1NCCc2[nH]cnc21 (stereo not drawn),–,–,inactive
O=C1CC(c2ccccc2)N(C(=O)C2CC2)CCCN(C(=O)Cc2cccc(F)c2)CCN1 (stereo not drawn),-7.87%,–,–
CCN1c2cc(C(=O)Nc3ccc(SC)cc3)ccc2C(=O)N2CCCCCC21 (stereo not drawn),-3.15%,–,–
C=CCN(C)C(=O)C[C@@H]1c2nc(NC(=O)c3ccc(C(C)(C)C)cc3)sc2C[C@@H]2[C@](C)(CO)[C@H](O)CC[C@]21C,–,3.98 µM (active),–
NC(=O)c1ccc(OC2CCN(C(=O)CCc3ccccc3)C2)nc1 (stereo not drawn),–,–,inactive
NC(=O)c1cccc(-c2ccc3c(n2)CN(Cc2ccc(C(F)(F)F)cc2)C(=O)CO3)c1,-1.99%,–,–
CC(=O)NCCC(=O)N1Cc2ccccc2CC2(CCCCN2CC2CCNC2)C1 (stereo not drawn),11.9%,–,–
C[S+](=O)([O-])N1CC2(Cc3ccccc31)CN(C(=O)C1CC1)C2,-4.62% [at 44.1 µM],–,–
CC(=O)c1ccc(NC(=O)COc2ccccc2-c2nc(-c3ccccc3)no2)cc1,31%,–,–
CC1=C[C@@H](CNC2CCN(C)CC2)[C@H](C(C)C)C[C@H]1Cc1nc2ccccc2[nH]1,–,7.08 µM (active),–
Cc1ccc(C)c(N2CCN(C(=O)Cc3c(C(=O)O)c(C)cn3C)CC2)c1,4.31%,–,–
COC(=O)c1ccc(NC(=O)c2cc(S(=O)(=O)N3CCC(C)CC3)cn2C)cc1,13.3%,–,–
CC(C)CN=C1S[C@H]2[C@H]([C@@H](O)[C@H](O)C[C@@H]2C(N)=O)N1Cc1ccc(F)cc1,4.29% [at 44.1 µM],–,–
O=C1COc2ccc(-c3cncnc3)nc2CN1Cc1ccc(F)cc1,–,–,inactive [at 44.1 µM]
Cc1cccc(C)c1-c1nc(C(=O)NCc2ccc(F)cc2)n2ccccc12,-2.3%,–,–
O=S(=O)(c1cccs1)N1CCC(OC2CCN(Cc3ccccc3)CC2)CC1,–,3.55 µM (active),–
O=C(Nc1cccc(Cl)c1)[C@@H]1C[C@@H](c2ccc(F)cc2)N([S+](=O)([O-])c2cccnc2)C1,–,–,inactive; activator; fitted 4.4668 uM
